Anesthetic bind: binds horse apoferritin like a general anesthetic | Potency, µM (titrated, usually from 77.5 µM), inactives show at the top dose activity change, negative = displacement, actives largely listed as inhibitors | P02791 | apoferritin/1-aminoanthracene competitive binding, fluorescence | actives 0.074% (n = 350,000); further: on the % scale 0 is the no-effect control and ±100 the full control effect; nearly all actives have a fitted effect of over 20% in size
Target sequence (P02791 2-175 limits assumed): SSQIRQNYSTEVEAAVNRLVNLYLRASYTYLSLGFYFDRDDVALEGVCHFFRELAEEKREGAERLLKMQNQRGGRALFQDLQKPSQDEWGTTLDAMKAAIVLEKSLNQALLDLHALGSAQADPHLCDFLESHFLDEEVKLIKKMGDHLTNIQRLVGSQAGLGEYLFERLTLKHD
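Horse-spleen apoferritin (10 uM) was mixed with 50% saturated 1-aminoanthracene in PBS, exposed to compounds for 10 min at room temperature, and read for fluorescence (ex 380 nm, em 535 nm). Competitive displacement was fitted with a four-parameter Hill equation.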
PTAP TSG101 blk: blocks PTAP/TSG101 interaction to inhibit HIV-1 budding; AID 493005; Fluorescence polarization, FITC-PTAP peptide / Tsg101 binding; Q99816; Potency, µM (series often up to 115 µM), for inactives: at the highest dose activity change, negative = inhibition, hits mostly inhibitors; 340,000 tested, under 10 active; active means well fitted inhibition curve with a large enough effect in the main read-out, with a control signal flat, not every such curve was filed as active; inconclusive means small, poorly fitted or top-dose-only effect, or effect the other way, or a change in a side signal; inactive means no such curve, though single readings can be large or run the other way; further: % of control where 0% means no effect
Target sequence (Q99816 whole entry, looked up): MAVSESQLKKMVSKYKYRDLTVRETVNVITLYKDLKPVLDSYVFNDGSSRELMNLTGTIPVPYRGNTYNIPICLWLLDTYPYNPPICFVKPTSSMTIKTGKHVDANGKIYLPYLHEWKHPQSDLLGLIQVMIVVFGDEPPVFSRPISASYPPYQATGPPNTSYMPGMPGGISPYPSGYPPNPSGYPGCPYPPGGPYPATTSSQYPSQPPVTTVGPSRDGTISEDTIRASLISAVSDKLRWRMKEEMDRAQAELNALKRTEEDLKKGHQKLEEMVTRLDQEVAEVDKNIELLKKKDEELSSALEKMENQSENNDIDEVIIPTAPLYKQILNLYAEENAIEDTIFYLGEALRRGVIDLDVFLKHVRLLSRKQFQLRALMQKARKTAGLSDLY
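FP read-out: FITC-PTAP peptide, 50 nM final, binding Tsg101 binding domain, 10 uM final; 20 min, r.t.; 10 mM HEPES pH 7.5, 0.15 M NaCl, 0.01% Tween 20, 3 mM EDTA, 0.1 mM TCEP.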
HTT aggregate: inhibitors of mutant huntingtin aggregate formation in PC12 cells; AID 1688; Potency, µM (highest dose often 46.1 µM), for inactives: at the top dose activity change, negative = inhibition, hits mostly inhibitors; PC12 HttQ103-GFP aggregates, Acumen cytometry, 40 h; actives 1.1% (n = 220,000); further: on the % scale 0 is the no-effect control and ±100 the full control effect; nearly all actives have a fitted effect of over 60% in size
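Inducible Q103 Huntingtin exon 1–GFP PC12 line, 1500 cells/well in phenol red free DMEM with 5% equine and 5% calf serum. Tebufenozide 100 nM induced expression; compounds titrated; aggregates quantified by cytometry.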
HTT ATP protect: cytoprotection in Huntington HTT-Q103 PC12 cell model | PC12 HTT-Q103 induced, cytoprotection, ATP luminescence, 40 h | Potency, µM (series often up to 56.4 µM), without a hit: cytoprotection (ATP increase), hits mostly activators | actives 0.14% (n = 230,000) | AID 1471; further: % of control where 0% means no effect; nearly all actives have a fitted effect of over 45% in size
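Huntington model: PC12 line, ecdysone-inducible HTTQ103 exon1–GFP, tebufenozide 100 nM. Test articles in a dose series. Endpoint luminescence from cellular ATP.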
Epigenetic derep: regulators of epigenetic silencing causing reporter derepression in mouse cells. actives 0.2% (n = 280,000). AID 1865. Potency, µM (series often up to 53.9 µM), inactives show top-dose GFP activation, usual class: activators. murine LDR cells, GFP reporter derepression, 30 h; further: % of control where 0% means no effect; nearly all actives have a fitted effect of over 60% in size
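Readout is the number of GFP-expressing murine LDR cells, counted by cytometry following washing. Cells were treated with compound for 30 h at 37 C; the stably integrated CMV-GFP locus is normally silent.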
PINK1 expr mod: modulators of PINK1 expression; PINK1 immunofluorescence, high-content cytometry, 24 h; Potency, µM (doses to about 76.6 µM), for inactives: top-dose activation (PINK1 increase), usual class: activators; actives 0.2% (n = 410,000); active means well fitted activation curve with a large enough effect; inconclusive means small, poorly fitted or top-dose-only effect; cell line not stated here; further: % of control where 0% means no effect; nearly all actives have a fitted effect of over 65% in size
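PINK1 protein level read as immunofluorescence by microplate cytometer in a fixed, stained stable cell line after 24 h exposure to five compound concentrations, with CCCP as control.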
* marks the source's active call; other numbers are inactive results; ? = inconclusive; / = not tested or not shown; [ ] = another dose, or the depositor's remark. Shown is part of a subset that was picked to be rich in hits. Unless noted, the call rests on the fitted dose curve; in most records, active means well fitted curve in the direction sought with a large enough effect; inconclusive means small, poorly fitted or top-dose-only effect, or another doubt; inactive means no such curve, though single readings can be large; an effect the other way counts as inactive or inconclusive. Potency means the concentration at half of the fitted maximal effect.

SMILES	Anesthetic bind	PTAP TSG101 blk	HTT aggregate	HTT ATP protect	Epigenetic derep	PINK1 expr mod
Cc1cccc(C)c1N=Nc1c(C)cc(O)cc1C	25.1µM*	-3.2%	/	/	/	-2.1%
COc1cc(-c2ccc(C(F)(F)F)cn2)cc2c1OCCN(S(=O)(=O)C[C@]13CC[C@H](CC1=O)C3(C)C)C2	/	/	/	/	/	1.0%
CCOC(=O)CCCSc1nnc(CCCCCN2C(=O)c3cccc4cccc(c34)C2=O)o1	-2.9%	-2.6%	?	2.51µM*	3.4%	1.1%
Cc1cc(C)c(NC(=S)NCCCSC2CCCCC2)c(C)c1	0.2%	-3.9%	11.2µM*	-42.5%	0.1%	1.0%
Cc1ccc(C(=O)C[n+]2cc(-c3ccc(C)cc3)n3c2CCCCC3)cc1	-13.6%	-1.9%	0.891µM*	-75.6%	4.6%	?
CCOC(=O)c1c(NC(=O)c2cc(=O)c3c(C)cc(C)cc3o2)sc2c1CCC2	-7.5%	/	/	/	2.7%	31.6µM*
C=C(C)c1ccc(C(C)(C)NC(=O)N(Cc2ccccc2)Cc2ccco2)cc1	8.3%	-1.5%	10.2%	-6.2%[10 µM]	0.9%	11.2µM*
COc1ccc(OC)c(-c2ccnc(-n3ncc(C(=O)NC(C)(C)CO)c3C3CC3)n2)c1	/	/	/	/	/	0.8%
Cc1cc2c(N=O)c(NO)ccc2[nH]1	-5.3%	0.3%	?	-65.3%[10 µM]	15.8µM*	0.1%
CO[C@H](C(=O)[C@@H](O)[C@@H](C)O)C1Cc2cc3cc(O[C@H]4C[C@@H](O[C@H]5C[C@@H](O)[C@H](O)[C@@H](C)O5)[C@@H](O)[C@@H](C)O4)c(C)c(O)c3c(O)c2C(=O)[C@H]1O[C@H]1C[C@@H](O[C@H]2C[C@@H](O[C@H]3C[C@](C)(O)[C@H](O)[C@@H](C)O3)[C@H](O)[C@@H](C)O2)[C@H](O)[C@@H](C)O1 (some centres undefined)	/	/	0.224µM*	-63.1%	/	/
CC(C)(C)C(=O)NC(=S)NNC(=O)c1sc2ccccc2c1Cl	0.3%	1.6%	10µM*	-27.3%[10 µM]	-2.2%	-4.7%
CCN(CC)c1ccc(/C=N/n2nnnc2N)c(O)c1	-1.3%	-4.5%	5.62µM*	-27.9%	-2.0%	3.5%
CO[C@H]1[C@H](NC(=O)c2ccncc2)c2ccccc2C12CCN(C(=O)c1ccoc1)CC2	/	/	/	/	/	-0.7%
COc1ccccc1-n1c(=O)c(C#N)c(-c2ccc([N+](=O)[O-])cc2)c2cc(C(=O)c3cc(F)ccc3O)cnc21	?	-10.7%	23.9%	13.1%[10 µM]	0.0%	1.8%
Cc1ccc(S(=O)(=O)NCC(=O)NCc2ccncc2)cc1	-10.5%	-2.9%	-4.7%	14.0%[10 µM]	0.0%	2.8%
CC(=O)Nc1ccc(SCC(=O)c2cc(C)n(-c3ccccc3)c2C)cc1	-6.3%	-7.6%	-11.0%	9.3%[10 µM]	0.0%	0.7%
CNc1cc([N+](=O)[O-])ccc1N/C=C/C(=O)c1cccs1	-11.6%	-4.8%	?	25.0%[10 µM]	3.5%	8.0%
CC1=C(c2ccc(NN=C(C#N)C#N)cc2)NNC(=O)C1	/	/	12.6µM*	-52.1%	/	/
CCN(CC)C(=O)c1sc(NC(=O)c2ccc(OC)c([N+](=O)[O-])c2)c(C#N)c1C	-1.7%	/	-18.4%	1.7%[10 µM]	-1.0%	/
COc1cccc(/C=N/NC(=O)c2cc(-c3cccn3C)n[nH]2)c1O	-1.0%	-4.9%	1.78µM*	-48.2%[10 µM]	-3.2%	0.5%
CN1OC2C(=O)N(c3ccccc3)C(=O)C2C1c1ccc(F)cc1 (centres undefined)	31.6µM*	/	16.7%	-34.1%	-2.3%	11.2%[38.3 µM]
OC1(c2cccnc2)CCN(Cc2ccc3c(c2)CN(Cc2ccc4nsnc4c2)CCO3)CC1	/	/	/	/	/	-1.3%
O=c1c2cccc3c(N4CCOCC4)ccc(c32)c2nc3ccccc3n12	-21.6%	/	-3.3%	-0.1%[0.074 µM]	12.6µM*	/
COc1ccccc1Cc1c(-c2ccc(OC)c(OC)c2)nc2ccc(Br)cn12	/	/	/	/	/	14.1µM*
CC(C)COc1ccc(C(=O)Nc2ccc([N+](=O)[O-])cc2)cc1	-2.8%	2.2%	11.9%[9.22 µM]	-31.6%[1.9 µM]	-1.3%	-1.1%
COc1cccc(N2CCN(c3c(C#N)c(C(F)(F)F)nn3C)CC2)c1	2.1%	1.5%	11.2µM*	26.2%	-1.0%	-0.3%

High-throughput results (PubChem)
